# From PMC7862700, “An all-to-all approach to the identification of sequence-specific readers for epigenetic DNA modifications on cytosine”
# How the values were obtained:
# Assay in all cases: DAPPL (digital affinity profiling via proximity ligation, sequencing); 10 mM Tris-HCl pH 7.5, 50 mM NaCl, 1 mM DTT, 4% glycerol, room temperature, 30 min; GST-TFs on glutathione beads, 16-mer random dsDNA library, 0.1% formaldehyde crosslink after washing; high values mean tight binding
# [1] = biological target: T1, FEV (Homo sapiens, UniProt Q99581 1-238); conditions: protein: recombinant; tags: N-terminal GST; dsDNA, one strand shown
# T1 sequence: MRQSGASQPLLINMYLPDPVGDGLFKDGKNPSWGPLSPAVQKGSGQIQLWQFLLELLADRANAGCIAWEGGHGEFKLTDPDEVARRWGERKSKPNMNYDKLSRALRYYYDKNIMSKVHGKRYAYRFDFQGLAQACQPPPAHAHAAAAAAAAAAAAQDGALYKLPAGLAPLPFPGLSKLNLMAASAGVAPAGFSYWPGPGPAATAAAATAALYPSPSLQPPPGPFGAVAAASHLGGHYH
# How it was run: (§1)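 After expression in yeast as GST fusions, human transcription factors were bound to glutathione beads, DNA-barcoded and mixed with a tag-only sample. The pools were incubated with 200 nmole of a 16-mer random double-stranded DNA library in Tris/NaCl/DTT/glycerol buffer (30 min, room temperature), washed and crosslinked with 0.1% formaldehyde. Proximity ligation with BsaI/T4 ligase ran for 1 h at 37 °C, before PCR amplification and sequencing on an Illumina NextSeq500. Binding signal is a hexamer's read frequency for a factor divided by its frequency for the tag-only sample.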
# [2] = biological target: ETV5 (Homo sapiens, UniProt P41161 1-510); conditions: protein: recombinant; tags: N-terminal GST; dsDNA, one strand shown
# How it was run: as §1
# [3] = biological target: HSF1 (Homo sapiens, UniProt Q00613 1-529); conditions: protein: recombinant; tags: N-terminal GST; chain copies: 3; dsDNA, one strand shown
# How it was run: as §1
# [4] = biological target: T2, SPIC (Homo sapiens, UniProt Q8N5J4 1-248); conditions: protein: recombinant; tags: N-terminal GST; dsDNA, one strand shown
# T2 sequence: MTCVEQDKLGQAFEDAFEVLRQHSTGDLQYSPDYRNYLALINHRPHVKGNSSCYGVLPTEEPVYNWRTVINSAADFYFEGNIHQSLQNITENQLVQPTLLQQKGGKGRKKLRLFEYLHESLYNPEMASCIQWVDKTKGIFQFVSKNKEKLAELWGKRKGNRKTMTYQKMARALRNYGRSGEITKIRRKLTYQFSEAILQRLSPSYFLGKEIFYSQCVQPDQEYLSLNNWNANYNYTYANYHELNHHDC
# How it was run: as §1
# [5] = biological target: ELF4 (Homo sapiens, UniProt Q99607 1-663); conditions: protein: recombinant; tags: N-terminal GST; dsDNA, one strand shown
# How it was run: as §1
# [6] = biological target: T3, ELK4 (Homo sapiens, UniProt P28324-2 1-405); conditions: protein: recombinant; tags: N-terminal GST; dsDNA, one strand shown
# T3 sequence: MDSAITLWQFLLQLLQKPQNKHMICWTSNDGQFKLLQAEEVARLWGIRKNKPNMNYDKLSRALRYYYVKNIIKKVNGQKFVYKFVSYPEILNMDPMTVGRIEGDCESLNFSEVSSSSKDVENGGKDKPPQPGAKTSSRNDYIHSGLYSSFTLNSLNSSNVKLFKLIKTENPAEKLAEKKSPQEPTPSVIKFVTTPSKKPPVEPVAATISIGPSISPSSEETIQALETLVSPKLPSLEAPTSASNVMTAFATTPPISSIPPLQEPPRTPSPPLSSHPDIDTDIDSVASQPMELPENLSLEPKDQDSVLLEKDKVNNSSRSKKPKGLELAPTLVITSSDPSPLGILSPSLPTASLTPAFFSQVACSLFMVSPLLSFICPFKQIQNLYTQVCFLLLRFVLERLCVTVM
# How it was run: as §1
# [7] = biological target: T4, ETV2 (Homo sapiens, UniProt O00321 1-342); conditions: protein: recombinant; tags: N-terminal GST; dsDNA, one strand shown
# T4 sequence: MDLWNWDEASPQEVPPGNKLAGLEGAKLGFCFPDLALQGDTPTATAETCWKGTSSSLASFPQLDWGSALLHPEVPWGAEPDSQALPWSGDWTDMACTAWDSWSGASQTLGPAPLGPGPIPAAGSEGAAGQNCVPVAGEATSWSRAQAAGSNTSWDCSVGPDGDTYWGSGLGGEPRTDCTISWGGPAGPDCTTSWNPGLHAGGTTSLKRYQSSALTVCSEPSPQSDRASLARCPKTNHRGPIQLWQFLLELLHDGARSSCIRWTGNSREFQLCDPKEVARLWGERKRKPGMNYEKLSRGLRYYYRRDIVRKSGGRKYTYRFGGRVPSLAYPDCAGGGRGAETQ
# How it was run: as §1
# [8] = biological target: T5, ELF3 (Homo sapiens, UniProt P78545 1-371); conditions: protein: recombinant; tags: N-terminal GST; dsDNA, one strand shown
# T5 sequence: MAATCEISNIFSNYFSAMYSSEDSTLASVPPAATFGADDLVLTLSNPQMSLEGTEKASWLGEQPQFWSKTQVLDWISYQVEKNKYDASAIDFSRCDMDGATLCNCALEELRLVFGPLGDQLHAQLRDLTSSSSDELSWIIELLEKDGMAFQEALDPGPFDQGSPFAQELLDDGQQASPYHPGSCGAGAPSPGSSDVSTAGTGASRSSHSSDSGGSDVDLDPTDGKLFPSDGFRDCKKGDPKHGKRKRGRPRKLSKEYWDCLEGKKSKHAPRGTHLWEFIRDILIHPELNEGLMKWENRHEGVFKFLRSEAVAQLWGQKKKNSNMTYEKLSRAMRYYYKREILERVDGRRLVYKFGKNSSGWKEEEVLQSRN
# How it was run: as §1
# [9] = biological target: CRX (Homo sapiens, UniProt O43186 1-299); conditions: protein: recombinant; tags: N-terminal GST; dsDNA, one strand shown
# How it was run: as §1
# [10] = biological target: ETV1 (Homo sapiens, UniProt P50549 1-477); conditions: protein: recombinant; tags: N-terminal GST; dsDNA, one strand shown
# How it was run: as §1
# Chain of CRX (O43186 whole entry): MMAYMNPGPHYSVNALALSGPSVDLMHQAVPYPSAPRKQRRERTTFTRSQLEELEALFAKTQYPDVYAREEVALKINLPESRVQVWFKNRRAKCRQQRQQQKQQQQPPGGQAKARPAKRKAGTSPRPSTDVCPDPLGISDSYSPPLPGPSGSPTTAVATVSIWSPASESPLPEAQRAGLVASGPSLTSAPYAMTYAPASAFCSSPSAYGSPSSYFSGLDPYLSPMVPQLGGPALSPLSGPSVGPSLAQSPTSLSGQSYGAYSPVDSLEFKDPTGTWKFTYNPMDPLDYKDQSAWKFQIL
# Chain of HSF1 (Q00613 whole entry): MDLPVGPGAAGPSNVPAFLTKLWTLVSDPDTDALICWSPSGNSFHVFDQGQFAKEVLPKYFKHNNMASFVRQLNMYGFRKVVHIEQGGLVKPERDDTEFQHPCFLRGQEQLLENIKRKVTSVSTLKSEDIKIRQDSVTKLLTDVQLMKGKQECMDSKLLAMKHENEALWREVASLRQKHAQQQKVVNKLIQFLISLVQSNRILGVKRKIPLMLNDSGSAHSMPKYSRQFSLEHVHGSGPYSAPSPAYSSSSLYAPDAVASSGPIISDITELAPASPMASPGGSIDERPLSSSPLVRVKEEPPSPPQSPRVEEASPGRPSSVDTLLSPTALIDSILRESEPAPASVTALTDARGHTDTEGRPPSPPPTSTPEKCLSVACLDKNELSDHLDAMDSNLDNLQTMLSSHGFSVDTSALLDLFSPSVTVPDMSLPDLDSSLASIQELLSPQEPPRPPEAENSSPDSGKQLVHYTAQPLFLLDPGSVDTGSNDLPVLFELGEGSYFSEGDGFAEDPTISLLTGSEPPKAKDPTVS
# Chain of ETV5 (P41161 whole entry): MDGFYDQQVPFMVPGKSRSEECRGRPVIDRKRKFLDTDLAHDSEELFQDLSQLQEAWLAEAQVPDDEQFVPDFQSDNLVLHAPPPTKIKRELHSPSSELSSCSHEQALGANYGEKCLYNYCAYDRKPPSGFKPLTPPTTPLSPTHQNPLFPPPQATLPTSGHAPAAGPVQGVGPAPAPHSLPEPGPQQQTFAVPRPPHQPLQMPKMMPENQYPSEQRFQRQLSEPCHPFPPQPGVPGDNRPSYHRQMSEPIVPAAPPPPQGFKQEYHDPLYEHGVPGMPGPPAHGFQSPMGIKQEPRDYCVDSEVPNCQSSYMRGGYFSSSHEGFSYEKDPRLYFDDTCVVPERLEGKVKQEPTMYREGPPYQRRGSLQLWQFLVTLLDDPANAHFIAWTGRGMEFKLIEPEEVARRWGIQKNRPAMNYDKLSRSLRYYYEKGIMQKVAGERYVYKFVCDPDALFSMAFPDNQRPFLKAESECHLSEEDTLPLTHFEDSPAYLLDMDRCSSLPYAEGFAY
# Chain of ETV1 (P50549 whole entry): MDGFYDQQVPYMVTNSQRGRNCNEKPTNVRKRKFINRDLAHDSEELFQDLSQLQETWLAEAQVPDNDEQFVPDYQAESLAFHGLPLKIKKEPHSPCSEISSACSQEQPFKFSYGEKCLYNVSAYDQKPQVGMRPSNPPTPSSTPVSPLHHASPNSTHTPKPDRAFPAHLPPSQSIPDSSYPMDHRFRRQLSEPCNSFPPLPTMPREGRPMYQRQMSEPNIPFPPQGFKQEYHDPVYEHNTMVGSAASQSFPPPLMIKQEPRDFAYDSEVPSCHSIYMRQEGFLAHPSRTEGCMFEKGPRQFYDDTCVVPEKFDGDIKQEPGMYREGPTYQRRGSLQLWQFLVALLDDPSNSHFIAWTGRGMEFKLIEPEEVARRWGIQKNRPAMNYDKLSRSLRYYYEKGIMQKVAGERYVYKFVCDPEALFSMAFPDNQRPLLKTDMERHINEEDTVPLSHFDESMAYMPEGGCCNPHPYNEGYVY
# Chain of ELF4 (Q99607 whole entry): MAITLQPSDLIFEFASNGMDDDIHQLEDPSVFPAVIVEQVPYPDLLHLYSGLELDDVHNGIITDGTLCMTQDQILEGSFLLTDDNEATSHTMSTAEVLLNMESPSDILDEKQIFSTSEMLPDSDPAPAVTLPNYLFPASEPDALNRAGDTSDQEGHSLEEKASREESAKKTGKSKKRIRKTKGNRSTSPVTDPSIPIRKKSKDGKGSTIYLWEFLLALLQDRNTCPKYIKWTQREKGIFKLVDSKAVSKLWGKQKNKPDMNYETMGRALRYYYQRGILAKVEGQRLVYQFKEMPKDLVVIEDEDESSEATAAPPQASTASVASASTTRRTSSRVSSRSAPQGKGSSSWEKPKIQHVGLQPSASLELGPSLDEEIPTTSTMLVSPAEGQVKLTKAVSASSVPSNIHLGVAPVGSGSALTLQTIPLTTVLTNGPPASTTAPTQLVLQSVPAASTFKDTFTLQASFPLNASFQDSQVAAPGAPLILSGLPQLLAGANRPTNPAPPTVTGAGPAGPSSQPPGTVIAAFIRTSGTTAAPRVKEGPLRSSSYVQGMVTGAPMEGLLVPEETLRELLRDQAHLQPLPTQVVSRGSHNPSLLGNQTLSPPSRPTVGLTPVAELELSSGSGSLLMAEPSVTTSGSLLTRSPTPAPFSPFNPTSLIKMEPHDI
sequence,measurement,setting,value
CTGGCA,binding signal,[1],"1.27 fold enrichment (6-mer frequency, TF over GST control)"
same,binding signal,[2],"1.21 fold enrichment (6-mer frequency, TF over GST control)"
same,binding signal,[3],"1.62 fold enrichment (6-mer frequency, TF over GST control)"
same,binding signal,[4],"1.28 fold enrichment (6-mer frequency, TF over GST control)"
same,binding signal,[5],"1.35 fold enrichment (6-mer frequency, TF over GST control)"
same,binding signal,[6],"1.27 fold enrichment (6-mer frequency, TF over GST control)"
same,binding signal,[7],"1.49 fold enrichment (6-mer frequency, TF over GST control)"
same,binding signal,[8],"1.3 fold enrichment (6-mer frequency, TF over GST control)"
same,binding signal,[9],"1.19 fold enrichment (6-mer frequency, TF over GST control)"
same,binding signal,[10],"1.27 fold enrichment (6-mer frequency, TF over GST control)"
